# In the library only some 0.92% were active in any assay of this set; here they are far more common.
# Mtb hypoxia rep = Mtb hypoxia fluorescent reporter inhibition. fluorescence inhibition, % (test concentration not listed). 0.1% of 300,000 active. M. tuberculosis hypoxia-regulated fluorescent reporter, fluorescence; in the data active means fluorescence inhibition mostly above about 23%, no sharp cut-off; inactive means mostly below about 17%
# UGM FP inh = blocks M. tuberculosis UGM enzyme | inhibition, % at 10 µM | P9WIQ1 | purified UGM, fluorescence polarization probe displacement | 0.06% of 320,000 active; in the data active means inhibition above about 10%, passing the limit was not always enough
# Rv3671c protease = inhibits the M. tuberculosis serine protease Rv3671c; AID 2606; 0.048% of 320,000 active; P9WHR9; inhibition, % at 5.96 µM; in the data active means inhibition above about 38%;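 further: extracellular domain of Rv3671c used as enzyme; 0% = enzyme with DMSO and 100% = no enzyme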
# FadD28 FP inh = M. tuberculosis FadD28 bisubstrate binding inhibition; FadD28 bisubstrate probe binding, fluorescence polarization; inhibition, % at 12.5 µM; 0.22% of 360,000 active; AID 588549; in the data active means inhibition above about 8.5%, passing the limit was not always enough
# RecA splice inh = blocks M. tuberculosis RecA intein splicing | P9WHJ3 | 0.75% of 290,000 active | inhibition, % (test concentration not listed) | cell-free RecA intein splicing, fluorescence; in the data active means inhibition above about 30%;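 further: 0% = vehicle wells and 100% = reference inhibitor control wells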
# Target sequence (P9WHJ3 whole entry, looked up, canonical isoform): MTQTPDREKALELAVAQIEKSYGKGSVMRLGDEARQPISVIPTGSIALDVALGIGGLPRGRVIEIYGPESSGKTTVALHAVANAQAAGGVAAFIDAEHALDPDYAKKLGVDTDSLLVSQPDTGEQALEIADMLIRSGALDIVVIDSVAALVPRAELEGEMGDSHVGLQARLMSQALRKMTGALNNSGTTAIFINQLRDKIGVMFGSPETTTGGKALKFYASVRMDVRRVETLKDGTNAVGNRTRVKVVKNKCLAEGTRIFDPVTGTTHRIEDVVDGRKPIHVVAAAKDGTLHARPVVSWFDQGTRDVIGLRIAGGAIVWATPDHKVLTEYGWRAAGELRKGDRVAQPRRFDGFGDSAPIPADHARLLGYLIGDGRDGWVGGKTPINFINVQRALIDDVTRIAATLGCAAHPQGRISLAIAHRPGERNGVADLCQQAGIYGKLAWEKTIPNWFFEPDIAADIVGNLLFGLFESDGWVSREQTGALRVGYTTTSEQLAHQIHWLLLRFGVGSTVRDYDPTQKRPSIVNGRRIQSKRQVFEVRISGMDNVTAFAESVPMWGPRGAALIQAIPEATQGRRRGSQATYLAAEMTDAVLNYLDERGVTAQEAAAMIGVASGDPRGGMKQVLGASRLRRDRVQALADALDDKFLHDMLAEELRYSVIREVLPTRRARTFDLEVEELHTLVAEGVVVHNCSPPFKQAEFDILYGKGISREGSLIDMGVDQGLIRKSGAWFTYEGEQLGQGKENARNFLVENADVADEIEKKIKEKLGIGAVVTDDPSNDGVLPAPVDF
# GFP chromo cs = counter-screen: blocks GFP chromophore formation; shares compounds with RecA splice inh; EC50, µM; 83% of 2,100 active; cell-free GFP chromophore formation, fluorescence; call rule not given here
# * marks the source's active call; other numbers are inactive results; i = inactive; . = not tested or not shown.
SMILES,Mtb hypoxia rep,UGM FP inh,Rv3671c protease,FadD28 FP inh,RecA splice inh,GFP chromo cs
O=C(CCN1C(=O)/C(=C/c2cccs2)SC1=S)Nc1ccc(C(=O)O)c(O)c1,.,0.1,-14.2,-0.3,44.1*,30.9*
COc1ccc(C(NC(=O)OC(C)(C)C)C(=O)OC(C)(C)C)cc1 (stereo not given),18.4,.,.,.,.,.
N#CC1=C(N)Oc2n[nH]c(-c3cccnc3)c2C1c1ccc([N+](=O)[O-])o1 (stereo not given),-3.2,-0.3,-0.3,-3.7,28.8,.
O=C(CCl)c1ccc2c(c1)CCN2C(=O)C1CCCCC1,9.2,0.3,3.4,-2.2,80.2*,>38
CC(C(=O)NCC1CC1)C1C[C@]1(C)C(NC(=O)OCc1ccccc1)c1ccccc1 (stereo not given in full),6.3,.,.,.,.,.
COC(=O)C1C2SC(C)(C)C(C(=O)OC)N2C(=O)N1Cc1nc2ccccc2s1 (stereo not given),2.3,.,.,.,.,.
Cn1cnnc1SCc1ccc(C(=O)N=Nc2c(O)n(Cc3ccc(Cl)cc3)c3ccccc23)cc1,.,.,-4.5,-1.4,2.5,.
O=C(CSc1c2c(nc3cc(Cl)ccc13)CCCC2)NCc1ccco1,1.2,3.9,-4.3,-6.0,30.1*,>38
O=C1CC(CC(=O)N/N=C/c2ccccc2[N+](=O)[O-])=NN1,.,0.3,-67.0,0.7,90.1*,7.29*
N#CC1=C(N)Oc2n[nH]c(-c3cccs3)c2C1c1ccsc1 (stereo not given),2.8,-1.0,-20.5,1.5,90.5*,5.42*
COc1ccc(C(=O)c2c(C(F)(F)F)oc3c2C(=O)c2ccccc2C3=O)cc1,.,0.7,-64.7,-3.1,86.8*,0.132*
N#CC(C#N)=C(Nc1ccc(F)cc1)SCc1cccc(Br)c1,13.2,1.5,-0.4,0.8,55.3*,4.72*
COc1ccc(S(=O)(=O)/N=C2\C=C(Nc3ccc(O)cc3)C(=O)c3ccccc32)cc1,.,-2.2,-161.4,-0.8,92.9*,0.338*
COc1ccc(-n2c(C)cc(C(=O)CN3C(=O)c4ccccc4C3=O)c2C)cc1,7.0,0.5,-1.8,-2.2,-1.3,.
CCc1noc(C)c1C(=O)Oc1ccc(N(C)S(=O)(=O)c2ccccc2)cc1,-11.2,-1.4,10.2,-3.2,10.8,.
CC1OC(Nc2cccc3ccccc23)C(O)C(O)C1O (stereo not given),4.2,0.1,-24.0,2.4,45.8*,>38
COc1ccc(OC)c(-c2[nH]nc3c2C(c2ccco2)C(C#N)=C(N)O3)c1 (stereo not given),.,-0.5,-3.2,-1.1,70.1*,26.3*
COc1ccc(OCc2cc(C(=O)NC3CCOC(C)(C)C3)no2)c2ccccc12 (stereo not given),.,-0.8,-30.0,-2.3,53.5*,11.6*
CN1CCN(C(c2ccc(Br)cc2)c2cc(Cl)c3cccnc3c2O)CC1 (stereo not given),.,0.8,4.8,-5.7,74.3*,9.82*
O=C1NCN(c2ccccc2)C12CCNCC2,-12.0,-0.4,2.4,0.8,-1.4,.
CC1CN(C(C)CO)C(=O)c2cc(NC(=O)CCC(F)(F)F)ccc2OC1CN(C)S(=O)(=O)c1ccc(Cl)cc1 (stereo not given),-8.6,.,.,.,.,.
O=C(c1ccc(N2CCN(CCO)CC2)nc1)N1CCOCC1,4.4,2.8,-0.4,2.8,37.4*,>38
O=C(CSCc1ccc(Cl)cc1)N/N=C/c1c(Cl)cccc1Cl,.,3.5,-1.3,-3.9,2.7,.
O=C(C1=CC(c2csc3ccccc23)CC(OCc2ccc(CO)cc2)O1)N1CCOCC1 (stereo not given),19.8,.,.,.,.,.
COC(=O)C1=C(c2cccc(OC)c2OC)CC2CCC1N2C(=O)NC1CCCCC1 (stereo not given),2.9,.,.,.,.,.
SMILES,Mtb hypoxia rep,UGM FP inh,Rv3671c protease,FadD28 FP inh,RecA splice inh,GFP chromo cs
COc1cc(C(c2c(C)[nH][nH]c2=O)c2c(C)[nH][nH]c2=O)cc([N+](=O)[O-])c1O,-0.6,6.9,-1.9,-3.5,97.2*,0.446*
O=C(Nc1ccc(OCC(=O)N2CCOCC2)cc1)Nc1cccc(Cl)c1,13.6,-0.6,0.2,-2.7,-2.5,.
O=C(NCc1ccncc1)c1ccc(Cl)c(S(=O)(=O)N2CCCCC2)c1,5.5,-0.5,5.5,0.4,-1.3,.
CCO/C=C1/C(=O)N(C)C(=O)c2cc(OC)ccc21,.,-0.8,-30.8,-0.7,85.0*,>38
CCCc1[nH]nc2c1C(c1ccc(OC)c(CSC3=NCCS3)c1)C(C#N)=C(N)O2 (stereo not given),1.5,3.5,-0.5,-9.1,74.5*,14.8*
COc1ccc(/C=C2/SC(=S)N(NS(=O)(=O)c3ccccc3)C2=O)cc1,7.0,-0.4,0.5,2.4,2.4,.
CCc1nc(C)cn1S(=O)(=O)c1ccc([N+](=O)[O-])cc1,3.5,-0.4,3.8,-0.7,-0.9,.
Cc1ccccc1-n1ncc2c([N+](=O)[O-])cc([N+](=O)[O-])cc21,.,0.2,5.1,-5.4,85.2*,5.79*
CC1=NN(c2ccc(Cl)c(C(=O)O)c2)C(=O)/C1=C\c1ccc(-c2ccc(C(=O)O)cc2)o1,-3.8,.,.,0.2,36.5*,0.806*
